Results taken from PubChem BioAssay (NCI).
The panel holds about 83,000 compounds, 20% with a hit somewhere; the sample as a whole holds those more often.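 A percent growth of 40 corresponds to 60% growth inhibition; 0 means no net growth; -100 means all cells died. Active threshold: below 10.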 The source made the active and inactive calls.

What follows are compounds tested on MDA-MB-468 breast (assay: NCI-60 one-dose screen, 48 h (100 = growth as untreated, 0 = no growth, -100 = all killed)). Conditions: 10 µM unless noted.

Compound	growth
C=CC(=O)N1CCC[C@@H](n2nc(-c3ccc(Oc4ccccc4)cc3)c3c(N)ncnc32)C1	-17.5% (active)
COc1ccc(C(C)=C(c2ccc(OCCN(C)C)cc2)c2ccc(OCCN(C)C)cc2)cc1	-76.9% (active)
Nc1ccc(-c2nn3c(CCC(=O)c4nc5ncccc5[nH]4)nnc3s2)c(O)c1	74.6% (inactive)
NC1=CC(=O)C(=O)c2cccnc21	81.3% (inactive)
CN1CCN(Cc2ccc(NC(=O)c3cncc(C#Cc4cnc5[nH]ncc5c4)c3)cc2C(F)(F)F)CC1	40% (inactive)
Cc1cccc(NC(=O)CCc2ccc(N3C(N)=NC(N)=NC3(C)C)cc2)c1	39.9% (inactive)
CC(C)CCOc1ccc(-c2n[nH]c(C(F)(F)F)c2-c2cncc(C#N)c2)c(O)c1	-26.4% (active)
CCOC(=O)c1c(-c2ccc(OC)cc2)c(C#N)c2c(C#N)c(N)nn2c1N	13.2% (inactive)
COc1cccc(/C=N\Nc2ccc([N+](=O)[O-])cn2)c1O	26.4% (inactive)
CCCCCn1sc(=O)n(Cc2ccc(CNC(=O)OCc3ccc4cccc(O)c4n3)cc2)c1=O	-48.1% (active)
Nc1cc(N)c(N=Nc2ccc(S(=O)(=O)O)cc2)cc1N=Nc1ccc(-c2ccc(N=Nc3ccc(O)c(C(=O)O)c3)cc2)cc1	97.6% (inactive)
NC(=O)CC1(c2ccccc2)CCCCC1	104% (inactive)
Oc1c(C(c2ccc(F)cc2)N2CCCCC2)ccc2cncnc12 (centres undefined)	-2.7% (active)
COc1cccc(/C=C2/C(=O)N(Cc3ccco3)SC2=S)c1OC	76% (inactive)
